Measured values from PubChem BioAssay (NCI).
About 83,000 compounds went through this panel and 20% of them were active in at least one assay; those are over-represented in the sample as a whole.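 Method: cells in 96-well plates; compound added at one concentration; 48 h incubation; percent growth measured; values under 10 scored active.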 Calls of active or inactive are those of the source.

Experiments:
Assay in all cases: NCI-60 one-dose screen, 48 h (100 = growth as untreated, 0 = no growth, -100 = all killed)
Conditions in all cases: 10 µM unless noted
SR leukemia = tested on: SR leukemia
RPMI-8226 leukemia = tested on: RPMI-8226 leukemia
OVCAR-8 ovarian = tested on: OVCAR-8 ovarian
OVCAR-5 ovarian = tested on: OVCAR-5 ovarian
OVCAR-4 ovarian = tested on: OVCAR-4 ovarian
SK-OV-3 ovarian = tested on: SK-OV-3 ovarian
IGROV1 ovarian = tested on: IGROV1 ovarian
OVCAR-3 ovarian = tested on: OVCAR-3 ovarian
HS 578T breast = tested on: HS 578T breast
NCI/ADR-RES ovarian = tested on: NCI/ADR-RES ovarian
T-47D breast = tested on: T-47D breast
BT-549 breast = tested on: BT-549 breast
MDA-MB-435 melanoma = tested on: MDA-MB-435 melanoma
SW-620 colon = tested on: SW-620 colon
MCF7 breast = tested on: MCF7 breast
HCT-116 colon = tested on: HCT-116 colon
HCC-2998 colon = tested on: HCC-2998 colon
KM12 colon = tested on: KM12 colon

Measured: growth

CCN(CC)c1cc(C)c(Cc2c(OC)ccc3ccccc23)cc1C
inactive: SR leukemia 85.5% | RPMI-8226 leukemia 102% | OVCAR-8 ovarian 96.8% | OVCAR-5 ovarian 102% | OVCAR-4 ovarian 96.9% | SK-OV-3 ovarian 83.4% | IGROV1 ovarian 88.6% | OVCAR-3 ovarian 106% | HS 578T breast 81% | NCI/ADR-RES ovarian 103% | T-47D breast 82.3% | BT-549 breast 105% | MDA-MB-435 melanoma 104% | SW-620 colon 86.1% | MCF7 breast 90.9% | HCT-116 colon 86.2% | HCC-2998 colon 100% | KM12 colon 98.1%

CCN(CCC#N)c1ccccc1
inactive: SR leukemia 96.4% | RPMI-8226 leukemia 98% | OVCAR-8 ovarian 103% | OVCAR-5 ovarian 102% | OVCAR-4 ovarian 100% | SK-OV-3 ovarian 114% | IGROV1 ovarian 115% | OVCAR-3 ovarian 113% | HS 578T breast 91.8% | NCI/ADR-RES ovarian 105% | T-47D breast 101% | BT-549 breast 110% | MDA-MB-435 melanoma 109% | SW-620 colon 101% | MCF7 breast 105% | HCT-116 colon 105% | HCC-2998 colon 109% | KM12 colon 114%

CCN(CC)c1ccc(/C=N/NC(=O)c2ccc(S(C)(=O)=O)cc2)c(O)c1
inactive: RPMI-8226 leukemia 21% | OVCAR-8 ovarian 16.8% | OVCAR-5 ovarian 32.5% | OVCAR-4 ovarian 34.7% | SK-OV-3 ovarian 39% | IGROV1 ovarian 21.2% | OVCAR-3 ovarian 33.4% | HS 578T breast 68% | NCI/ADR-RES ovarian 17.8% | T-47D breast 30% | BT-549 breast 30.7% | MDA-MB-435 melanoma 37.2% | SW-620 colon 33.1% | HCT-116 colon 18.4% | HCC-2998 colon 39.6% | KM12 colon 25.9%
active: SR leukemia 9.02% | MCF7 breast 8.79%

O=c1c2cc(Cl)ccc2oc2ccc(OCCCCCN3CCCCC3)cc12
active: SR leukemia 7.54% | MDA-MB-435 melanoma -24%
inactive: RPMI-8226 leukemia 38% | OVCAR-8 ovarian 55.1% | OVCAR-5 ovarian 75.4% | OVCAR-4 ovarian 80.6% | SK-OV-3 ovarian 98.3% | IGROV1 ovarian 72% | OVCAR-3 ovarian 67.1% | HS 578T breast 80.5% | NCI/ADR-RES ovarian 71% | T-47D breast 60.1% | BT-549 breast 64.6% | SW-620 colon 33.7% | MCF7 breast 56.5% | HCT-116 colon 11.5% | HCC-2998 colon 74.7% | KM12 colon 65%

COc1cccc(-c2nc3sccn3c2-c2ccnc(NCCN3CCCNS3(=O)=O)n2)c1
inactive: SR leukemia 59.5% | RPMI-8226 leukemia 102% | OVCAR-8 ovarian 83.8% | OVCAR-5 ovarian 112% | OVCAR-4 ovarian 81.5% | SK-OV-3 ovarian 54.8% | IGROV1 ovarian 75% | OVCAR-3 ovarian 102% | HS 578T breast 105% | NCI/ADR-RES ovarian 105% | T-47D breast 95.3% | BT-549 breast 113% | MDA-MB-435 melanoma 54.1% | SW-620 colon 127% | MCF7 breast 100% | HCT-116 colon 74.6% | HCC-2998 colon 118% | KM12 colon 103%

CCCCCCCCCCCCNC(=O)N[C@H](C(=O)N[C@H]1/C=C/CCNC(=O)/C=C/[C@H](C)NC1=O)C(C)C
active: SR leukemia -22.7% | OVCAR-5 ovarian -83.7% | OVCAR-4 ovarian 3.35% | SK-OV-3 ovarian -42.6% | IGROV1 ovarian -32.9% | OVCAR-3 ovarian -44.3% | T-47D breast -41.9% | BT-549 breast -87.2% | MDA-MB-435 melanoma -40.1% | SW-620 colon -22.3% | HCT-116 colon -85.2% | HCC-2998 colon -95.8% | KM12 colon -62.4%
inactive: RPMI-8226 leukemia 41.1% | OVCAR-8 ovarian 11.5% | HS 578T breast 49.5% | NCI/ADR-RES ovarian 94.4% | MCF7 breast 14.1%

COc1cc(OC)c(Cl)cc1N
inactive: SR leukemia 109% | RPMI-8226 leukemia 104% | OVCAR-8 ovarian 104% | OVCAR-5 ovarian 111% | OVCAR-4 ovarian 109% | SK-OV-3 ovarian 100% | IGROV1 ovarian 114% | OVCAR-3 ovarian 103% | HS 578T breast 77.9% | NCI/ADR-RES ovarian 109% | T-47D breast 98.8% | BT-549 breast 123% | MDA-MB-435 melanoma 98.2% | SW-620 colon 102% | MCF7 breast 95.5% | HCT-116 colon 106% | HCC-2998 colon 106% | KM12 colon 107%

CN(C)c1nc(-c2ccco2)n2nc(-c3ccc(Cl)cc3)cc2n1
inactive: SR leukemia 52.7% | RPMI-8226 leukemia 74.8% | OVCAR-8 ovarian 50.8% | OVCAR-5 ovarian 90% | SK-OV-3 ovarian 45.9% | IGROV1 ovarian 55.8% | OVCAR-3 ovarian 74.1% | HS 578T breast 65.1% | NCI/ADR-RES ovarian 69% | T-47D breast 47.9% | BT-549 breast 86.7% | MDA-MB-435 melanoma 89.6% | SW-620 colon 62.7% | MCF7 breast 68.2% | HCT-116 colon 43.4% | HCC-2998 colon 86% | KM12 colon 84.4%
active: OVCAR-4 ovarian -10.2%

O=C(Nc1ccc([N+](=O)[O-])cc1)c1cc2ccccc2cc1O
active: SR leukemia -17.1% | RPMI-8226 leukemia -26.9% | OVCAR-8 ovarian 0.735% | OVCAR-4 ovarian 1.96% | SK-OV-3 ovarian 9.58% | HS 578T breast -19.9% | NCI/ADR-RES ovarian -9.03% | T-47D breast 1.61% | BT-549 breast -14.2% | MDA-MB-435 melanoma 0.673% | SW-620 colon 4.63% | MCF7 breast 5.51% | HCT-116 colon -39.7% | HCC-2998 colon 5.37%
inactive: OVCAR-5 ovarian 20.7% | IGROV1 ovarian 15.2% | OVCAR-3 ovarian 83.6% | KM12 colon 92.6%

Cc1cccc2nc3ccccc3c(Nc3ccc(NS(C)(=O)=O)cc3)c12
inactive: RPMI-8226 leukemia 52.3% | OVCAR-8 ovarian 39.8% | OVCAR-5 ovarian 62.1% | OVCAR-4 ovarian 77.5% | SK-OV-3 ovarian 41% | IGROV1 ovarian 43.1% | OVCAR-3 ovarian 74.3% | HS 578T breast 87.8% | NCI/ADR-RES ovarian 80.8% | T-47D breast 37.1% | BT-549 breast 81.7% | MDA-MB-435 melanoma 78.6% | SW-620 colon 34.2% | MCF7 breast 24.8% | HCT-116 colon 31.8% | HCC-2998 colon 75.5% | KM12 colon 55.5%
active: SR leukemia -3.06%

COc1cc(/C=C\c2cc(/C=C\c3ccc(O)c(OC)c3)n(C(=O)Nc3ccc(C(F)(F)F)cc3)n2)ccc1O
inactive: SR leukemia 13.2% | OVCAR-5 ovarian 115% | OVCAR-4 ovarian 76.7% | SK-OV-3 ovarian 66.1% | IGROV1 ovarian 42.8% | OVCAR-3 ovarian 13.8% | HS 578T breast 51.9% | NCI/ADR-RES ovarian 51.7% | T-47D breast 47.4% | BT-549 breast 19% | MDA-MB-435 melanoma 27.8% | SW-620 colon 18% | MCF7 breast 22.9% | HCC-2998 colon 103% | KM12 colon 41.4%
active: RPMI-8226 leukemia -0.214% | OVCAR-8 ovarian 0.433% | HCT-116 colon -53.7%

CCS(=O)(=O)Nc1cccc(Nc2c3cccc(C)c3nc3c(C)cccc23)c1OC
inactive: RPMI-8226 leukemia 15.8% | OVCAR-8 ovarian 24% | OVCAR-5 ovarian 21% | OVCAR-4 ovarian 83.5% | SK-OV-3 ovarian 30.6% | IGROV1 ovarian 36.2% | OVCAR-3 ovarian 47.2% | HS 578T breast 61.2% | NCI/ADR-RES ovarian 41.7% | T-47D breast 22.2% | BT-549 breast 15.8% | MDA-MB-435 melanoma 54.9% | SW-620 colon 33.2% | MCF7 breast 11.6% | HCT-116 colon 22.9% | KM12 colon 15.4%
active: SR leukemia 5.24% | HCC-2998 colon 1.62%

COc1cc(NCC(O)CN(CC(C)C)CC(C)C)c2ncccc2c1 (stereo not drawn)
inactive: SR leukemia 50.6% | RPMI-8226 leukemia 37.6% | OVCAR-8 ovarian 63.3% | OVCAR-5 ovarian 101% | OVCAR-4 ovarian 19.5% | SK-OV-3 ovarian 87.4% | IGROV1 ovarian 74.3% | OVCAR-3 ovarian 47.4% | HS 578T breast 84.7% | NCI/ADR-RES ovarian 92.4% | BT-549 breast 95.2% | MDA-MB-435 melanoma 107% | SW-620 colon 74.9% | HCT-116 colon 80.2% | HCC-2998 colon 93.6% | KM12 colon 96%
active: T-47D breast 1.96% | MCF7 breast -25.6%

CCOC(=O)C1=C(C(=O)OCC)N(c2cc(OC)c(OC)c(OC)c2)C(N)=C(C#N)C1c1cc(=O)[nH]c2ccccc12 (stereo not drawn)
inactive: SR leukemia 93.5% | RPMI-8226 leukemia 114% | OVCAR-8 ovarian 105% | OVCAR-5 ovarian 101% | OVCAR-4 ovarian 101% | SK-OV-3 ovarian 97% | IGROV1 ovarian 98.2% | OVCAR-3 ovarian 110% | HS 578T breast 97.2% | NCI/ADR-RES ovarian 101% | T-47D breast 95.4% | BT-549 breast 96.5% | MDA-MB-435 melanoma 96.6% | SW-620 colon 99.2% | MCF7 breast 96% | HCT-116 colon 100% | HCC-2998 colon 108% | KM12 colon 102%

O=S1(=O)NCCN1CCNc1nccc(-c2c(-c3cccc(O)c3)nc3sccn23)n1
inactive: SR leukemia 62.2% | RPMI-8226 leukemia 102% | OVCAR-8 ovarian 103% | OVCAR-5 ovarian 91.9% | OVCAR-4 ovarian 131% | SK-OV-3 ovarian 97.4% | IGROV1 ovarian 105% | OVCAR-3 ovarian 108% | HS 578T breast 95.9% | NCI/ADR-RES ovarian 107% | T-47D breast 106% | BT-549 breast 135% | MDA-MB-435 melanoma 34.7% | SW-620 colon 127% | MCF7 breast 103% | HCT-116 colon 97.8% | HCC-2998 colon 113% | KM12 colon 108%

COc1cc(/C=C/c2cc(/C=C/c3ccc(O)c(OC)c3)n(C(=O)c3ccccc3Br)n2)ccc1O
inactive: RPMI-8226 leukemia 14.3% | OVCAR-8 ovarian 27.7% | OVCAR-5 ovarian 84.5% | OVCAR-4 ovarian 49.8% | SK-OV-3 ovarian 16.6% | IGROV1 ovarian 25% | OVCAR-3 ovarian 12.6% | NCI/ADR-RES ovarian 28.1% | T-47D breast 49% | BT-549 breast 14.5% | SW-620 colon 20.9% | MCF7 breast 20.2% | HCC-2998 colon 40.9%
active: SR leukemia -4.77% | HS 578T breast 3.59% | MDA-MB-435 melanoma -30.5% | HCT-116 colon 6.9% | KM12 colon 4.98%
